# Reference: PubChem BioAssay (Tox21)
# Results filed as inconclusive are left out. Entries that show only a call come without a potency. Active and inactive are the calls of the source. Calls follow the shape of the full dose curve.
# Molecular target: Muscarinic acetylcholine receptor M1 (Homo sapiens) (UniProt P11229)
# Experiment: Cholinergic receptor muscarinic 1 (CHRM1) small molecule antagonists, cell-based qHTS assay (AID 1963588); also: nearly all actives have a fitted effect of over 40% in size
# Details: CHRM1-CHO antagonist mode, calcium flux fluorescence; series mostly up to 61.5 µM
# Source text: National Center for Advancing Translational Sciences [NCATS]
# Division of Preclinical Innovation [DPI]
# U.S. Environmental Protection Agency [EPA]
# National Institutes of Environmental Health Sciences [NIEHS]
# National Toxicology Program [NTP]
# U.S. Food and Drug Administration [FDA]
# The CHRM1 is a muscarinic receptor. This receptor plays a crucial role in learning and memory processes and has long been identified as a promising therapeutic target for the improvement of cognitive decline in Alzheimer's disease (AD). The CHRM1-CHO cell line stably expressing human muscarinic acetylcholine receptor M1 (CHRM1) can be used for screening agonists and antagonists of interactions between CHRM1 and its ligands. The CHRM1-CHO Calcium Flux Assay is a homogeneous fluorescence-based assay for detecting the intracellular calcium level using FDSS kinetic plate reader system.
# Tox21 Assay Protocol Summary:
# CHRM1-CHO cells were dispensed at 1000 cells/3uL/well in 1536-well black-clear bottom plates using a Multidrop Dispenser. After the assay plates were incubated at a 37 C/5% CO2 incubator for 18 h, 3 uL of Dye Loading Buffer was transferred to the assay plate by a Flying Reagent Dispenser. The assay plates were incubated at 37 C for 1h. For antagonist mode, 23 nL of compounds dissolved in DMSO, positive controls or DMSO only was transferred to the assay plate by a pin tool. After 5 min incubation at room temperature, 1.5 uL of acetylcholine at 50nM was added to each well. The fluorescence intensity in the plates was measured using FDSS 7000EX kinetic plate reader for 3 min at 1 sec intervals. Each test compound was measured at 15 concentrations in three independent runs.
# Potency is read from the fitted curve at half-maximal effect.
# Chain of Muscarinic acetylcholine receptor M1 (Homo sapiens) (P11229 whole entry, looked up): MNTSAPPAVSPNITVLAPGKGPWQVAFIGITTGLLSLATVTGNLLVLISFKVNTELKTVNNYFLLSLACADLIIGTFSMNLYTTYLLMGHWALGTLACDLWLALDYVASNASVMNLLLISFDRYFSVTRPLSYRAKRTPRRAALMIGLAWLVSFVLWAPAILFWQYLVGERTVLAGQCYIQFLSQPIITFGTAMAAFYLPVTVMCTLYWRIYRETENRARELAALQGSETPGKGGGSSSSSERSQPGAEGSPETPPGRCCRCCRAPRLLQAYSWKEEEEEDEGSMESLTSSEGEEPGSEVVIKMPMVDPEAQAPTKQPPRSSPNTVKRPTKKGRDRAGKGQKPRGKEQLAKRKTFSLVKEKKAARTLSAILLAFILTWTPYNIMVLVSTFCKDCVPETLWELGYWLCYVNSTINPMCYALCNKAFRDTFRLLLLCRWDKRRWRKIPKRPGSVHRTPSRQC
row,Compound,Potency
1,CC(C)(C#N)C(C)(C)C#N,inactive
2,CC[C@H]1C[C@H]2[C@@H]3CCC4=CC(=O)CC[C@@H]4[C@H]3CC[C@]2(C)[C@H]1O,inactive
3,Nc1ccccc1C(=O)Oc1ccc2ccccc2c1,inactive
4,SCc1ccccc1,inactive
5,CC(C)[C@H](C(=O)OC(C#N)c1cccc(Oc2ccccc2)c1)c1ccc(OC(F)F)cc1 (stereo not given in full),inactive
6,NC(=O)C(Cl)(Cl)Cl,inactive
7,O=[N+]([O-])c1ccccc1CCl,inactive
8,CN(C)C1CSSSC1,inactive
9,ClC1=C(Cl)[C@]2(Cl)[C@H]3[C@H]([C@@H]4C=C[C@H]3C4)[C@@]1(Cl)C2(Cl)Cl,inactive
10,CCOP(=O)(NC(C)C)Oc1ccc(SC)c(C)c1 (stereo not given),inactive
11,O=c1[nH]c2ccccc2n1C1CCNCC1,inactive
12,Cc1c(Cl)c(=O)oc2cc(OP(=O)(OCCCl)OCCCl)ccc12,inactive
13,O=C1NCN(c2ccccc2)C12CCN(CC1COc3ccccc3O1)CC2 (stereo not given),inactive
14,COc1cc(Cl)c(OC)cc1Cl,inactive
15,O=[N+]([O-])c1c(Cl)c(Cl)cc(Cl)c1Cl,11200 nM (active)
16,CC(c1ccc(O)cc1)(c1ccc(O)cc1)c1ccc(O)cc1,inactive
17,O=C(CBr)OCc1ccccc1,inactive
18,COC(=O)c1ccccc1S(=O)(=O)NC(=O)N(C)c1nc(C)nc(OC)n1,inactive
19,CCOC(=O)CBr,inactive
20,CC(=O)[O-].CC(=O)[O-].O.O.O.[Pb+2],inactive

row,Compound,Potency
1,CCOP(=S)(OCC)Oc1ccc(S(C)=O)cc1 (stereo not given),inactive
2,Nc1ccc(Cl)cc1C(=O)c1ccccc1,inactive
3,COP(N)(=S)OC,inactive
4,CCCCCOC(=O)c1ccccc1C(=O)OCCCCC,inactive
5,Cc1cc(=O)[nH]o1,inactive
6,CNC(=O)CSP(=O)(OC)OC,inactive
7,O=C1C(=O)c2cccc3cccc1c23,inactive
8,C[C@]12CC[C@H]3[C@@H](CCC4=CC(=O)CC[C@@H]43)[C@@H]1CC[C@@H]2OC(=O)CCc1ccccc1,2310 nM (active)
9,CCCCS(=O)(=O)Cl,inactive
10,CCCCCCCCCCCCCCC(Br)C(=O)O (stereo not given),inactive
11,CCCCC/C=C\C/C=C\C/C=C\C/C=C\CCCC(=O)NCC(=O)O,inactive
12,CCOC(=O)c1ncn2c1CN(C)C(=O)c1c(I)cccc1-2,inactive
13,C[C@]12CC[C@H]3[C@@H](CCC4=CC(=O)CC[C@@H]43)[C@@H]1CC[C@@H]2OC(=O)CCc1ccco1,1300 nM (active)
14,CCCC(Cn1cncn1)c1ccc(Cl)cc1Cl (stereo not given),inactive
15,CN[C@@H](C)[C@H](O)c1ccccc1,inactive
16,O=C(Nc1ccc2[nH]ccc2c1)c1cc2cc(F)ccc2n1Cc1cccc(F)c1,inactive
17,Oc1ccc(I)cc1,inactive
18,N#Cc1ccc(N(CC(N)=O)CC(F)(F)F)cc1C(F)(F)F,inactive
19,O=C(O)C(Br)(Br)Br,inactive
20,NNCc1ccccc1,inactive
